Compounds with a hit are over-represented: about 3.4% of the library has one in this group of screens.
HSP90 inh: HSP90 inhibitors, primary screen, cell lysate, luminescence | Heat shock protein HSP 90 (rabbit reticulocyte lysate; luciferase refolding) | Rabbit reticulocyte lysate, luciferase refolding luminescence, 3 h | inhibition, % at 5.6 µM | 290,000 compounds, 0.91% hits | AID 1789, 2009;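 active = inhibition above the screen-wide mean plus 3 SD, computed separately per campaign, cut at about 16% in these data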;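 note: inhibitors lower the luminescence because luciferase stays unfolded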
PG9 binder: binders of HIV-1 gp120 antibody PG9, primary screen, biochemical, TR-FRET; TR-FRET gp120-PG9 antibody binding; inhibition, % at 6.7 µM; 360,000 compounds, 0.43% hits; AID 624416, 2012; in the data active = inhibition above about 8.5%
FXN GAA850 act: FXN promoter activators, primary screen, cell-based, luciferase luminescence, HEK293 lucGAA850; activation, % at 6 µM; AID 540364, 2011; HEK293 lucGAA850 FXN promoter luciferase reporter, 24 h; percent of 10 µM SAHA response; 360,000 compounds, 0.56% hits;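 active = activation above the average of all compounds screened plus 3 SD, cutoff fixed separately per campaign, cut at about 7.5% in these data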
SMARCA2 act: SMARCA2 (BRM) function activators, primary screen, cell-based, luminescence, high throughput. activation, % at 9.1 µM. 370,000 compounds, 1% hits. MG213 cells, MMTV-luciferase reporter, dexamethasone, overnight; in the data active = activation above about 7.8%
AI-2 QS mod: Vibrio harveyi AI-2 quorum sensing modulators, primary screen, JMH597 strain, luminescence/OD600 ratio. Vibrio harveyi JMH597 AI-2 luminescence/OD600 ratio, 9 h; active compounds read low; strain lacks LuxN and CqsS sensors; 0 = neutral-control median. AID 2094, 2009. 300,000 compounds, 0.4% hits. activity change, % at 7.5 µM; in the data active = activity change below about -75%, passing the limit was not always enough;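 note: luminescence divided by OD600 gain over 9 h not by final OD600 alone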
HSF1 inh: HSF1 inhibitors in luciferase reporter cells, primary screen, cell-based, NIH3T3, luminescence. NIH3T3-HGL HSE-luciferase, MG132-induced, luminescence 8 h; active compounds read low. activity change, negative = inhibition, % at 7.5 µM (by protocol). 300,000 compounds, 0.77% hits. AID 2098, 2009;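 active = more than half of replicate wells show activity change below -50%, luminescence cut by over half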;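 note: luciferase reports HSF-1 transcriptional activity via heat shock element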
SMARCA2 act conf: SMARCA2 (BRM) function activators, confirmation, cell-based, luminescence, triplicate; activation, % at 9.1 µM; shares compounds with SMARCA2 act; MG213 cells, MMTV-luciferase with dexamethasone, overnight; MG213 cells expressing E1A, Rb sequestered; DMSO wells 0%, reference activator 100%; AID 652260, 2013; 3,500 compounds, 30% hits;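 active = activation above its plate's cutoff, the mean activation of tested wells plus 3 SD, cut at about 7.9% in these data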
GAL4-VP16 Luc: GAL4-VP16 luciferase reporter activation, counter-screen for SMARCA2 (BRM) activator project, cell-based, pG5luc, luminescence, high throughput. shares compounds with SMARCA2 act. 3,500 compounds, 41% hits. HEK293 GAL4-VP16 pG5luc reporter; scaled: DMSO wells 0%, SAHA wells 100%. activation, % at 9.1 µM;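 active = activation above the solvent-only control well mean plus 3 SD, averaged across control plates, cut at about 5.2% in these data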
A number is an active result; 0 = inactive; ? = inconclusive; - = no result shown.

SMILES	HSP90 inh	PG9 binder	FXN GAA850 act	SMARCA2 act	AI-2 QS mod	HSF1 inh	SMARCA2 act conf	GAL4-VP16 Luc
CCC(C(=O)Nc1ccccc1N1CCCC1)c1ccccc1Cl (configuration not stated)	-	-	-	0	-	-	-	-
Cc1nc2c(C(=O)NCCC(C)C)c[nH]n2c(=O)c1Cl	0	0	0	9.5	0	0	0	0
OCCNCc1ccc(-c2ccccc2)cc1	0	0	0	8.2	0	0	0	0
COc1ccccc1C(=O)NC1CCCCCCC1	0	0	0	8.0	0	0	0	0
Cc1nc2ccccc2c2c1C(=O)N(c1cccc(C(=O)O)c1)C2=O	0	0	0	0	0	0	-	-
O=C(NC1CCCCCC1)C1CCN(S(=O)(=O)N2CCC3(CC2)OCCO3)CC1	0	0	0	9.9	0	-	0	0
Cc1ccc(NC(=O)c2cccc3cccnc23)cc1	0	0	0	8.2	0	0	20	9.1
Cc1cccc2nc(-c3ccco3)c(Nc3ccc4c(c3)OCCO4)n12	0	0	0	10	0	0	0	0
Cc1ccccc1NC(=O)[C@@H]1CC(=O)O[C@@H]1c1ccccc1	-	-	-	0	-	-	-	-
CCc1ccc2[nH]c(=O)c(CN(Cc3nnnn3C3CCCC3)C3CCCCC3)cc2c1	0	0	0	8.3	0	0	0	5.8
O=C(Nc1nncs1)C1COc2ccccc2O1 (configuration not stated)	0	0	0	9.0	0	0	0	0
CN1CCN(c2ccc(Nc3ccnc4cc(Cl)ccc34)cc2)CC1	0	0	0	16	0	0	28	0
CC1(C(=O)NCCN2CCOCC2)C=CC2(CCCCC2)N1C(=O)c1ccccc1 (configuration not stated)	0	0	0	8.7	0	0	0	0
O=C(Nc1nnc(C2CC2)s1)C1COc2ccccc2O1 (configuration not stated)	0	0	0	12.2	0	0	0	14.4
C/C(=N\NC(=O)c1ccccc1OCc1ccc(F)cc1)c1ccccn1	-	0	0	17.3	-	-	0	7.6
Cc1onc(-c2ccccc2Cl)c1C(=O)NC(=S)Nc1ccc(C(C)(C)C)cc1	0	0	0	11	0	0	0	0
O=C(CNC(=O)c1ccccc1C(=O)O)c1ccccc1	0	0	0	8.0	0	0	0	0
CCCc1cc(=O)oc2cc(OCC(=O)NCCCn3ccnc3)ccc12	0	0	0	0	0	0	-	-
CCCCN1CC(COCc2ccccc2)Oc2cccc(Oc3ccc(SC)c(C)c3)c2S1(=O)=O (configuration not stated)	-	0	-	0	-	-	-	-
OCCOCCNc1ncnc2c1cnn2-c1ccc(Cl)cc1	0	0	0	0	0	0	-	-
COC(=O)C1CCc2c(ccc3c2CCCC3)C1=O (configuration not stated)	-	0	0	11	-	-	0	8.5
C=CCOC(=O)N[C@@H](c1coc2ccccc2c1=O)[C@@H](C)/C=C/CC(=O)OC	-	-	-	0	-	-	-	-
Cc1c(C(=O)N2CCCC2)c(S(=O)(=O)Nc2ccccc2)c(C)n1C	0	0	0	14	0	0	0	0
CCc1ccc(C(O)c2ncc(-c3cccc4ccccc34)[nH]2)cc1 (configuration not stated)	-	0	0	0	-	-	-	-
Brc1ccc2nc(-c3c[nH]c4ccccc34)cn2c1	0	0	0	0	0	0	-	-
SMILES	HSP90 inh	PG9 binder	FXN GAA850 act	SMARCA2 act	AI-2 QS mod	HSF1 inh	SMARCA2 act conf	GAL4-VP16 Luc
O=C(Nc1nc(-c2ccccn2)cs1)c1ccc(S(=O)(=O)N2CCCCC2)cc1	0	-	-	-	?	0	-	-
COc1ccc2ccccc2c1/C=N/Nc1cccc(C(=O)O)c1	0	0	0	0	0	0	-	-
Cc1ccc(C(=O)NCc2ccc3c(c2)CCO3)cc1C	0	0	0	0	0	0	-	-
O=C(O)c1cc(-c2cc(C(=O)O)c3ccccc3n2)nc2ccccc12	0	-	-	-	0	0	-	-
COc1ccc(-c2nnc(SCC(=O)Nc3ccc(S(=O)(=O)Nc4cc(C)nc(C)n4)cc3)n2-c2ccc(OC)cc2)cc1	-	-	-	10	-	-	0	0
CN(C)S(=O)(=O)c1cccc(NC(=O)c2ccc3c(c2)S(=O)(=O)N=C2CCCCCN23)c1	-	0	0	0	0	0	-	-
Cc1ccc(C)c(C(=O)Cn2ncc(Cl)c(Cl)c2=O)c1	0	0	0	30.0	0	0	0	0
O=C(NC1CCCCC1)c1n[nH]c2c1CC(c1ccccc1)CC2 (configuration not stated)	-	0	0	8.0	-	-	0	11.5
Cc1ccc(NC(=O)c2cccc(S(=O)(=O)Nc3c(C)n(C)n(-c4ccccc4)c3=O)c2)cc1C	-	0	-	0	-	-	-	-
CCCCOc1ccc(C(=O)n2ccc3ccc(-c4ccc5ccn(Cc6ccccc6)c5c4)cc32)cc1	-	-	-	0	-	-	-	-
Cc1ccc(Cc2nc(-c3ccncc3)no2)cc1	0	0	0	0	0	0	-	-
O=C(Nc1cc(Br)ccc1O)c1cc(-c2ccc3c(c2)OCO3)on1	0	0	0	0	0	0	-	-
Cc1ccccc1S(=O)Cc1ccc(C(=O)NCCCN2CCCCC2)o1 (configuration not stated)	0	0	0	11.7	0	0	0	0
CCN(CC)CCCNC(=O)c1ccc2c3n(nc2c1)-c1ccc(Cl)cc1CO3	-	0	0	11.3	0	0	23.2	7.2
Clc1ccc(-c2nc3ccc(Cl)cn3c2Cc2ccsc2)cc1	-	0	-	10.9	-	-	8.9	0
CS(=O)(=O)N(CC(=O)NN=C1CCCCCC1)c1ccc(Oc2ccccc2)cc1	0	0	0	0	0	0	-	-
Cc1nccn1-c1ccc(NC(=O)[C@@H](Cc2ccccc2)NC(=O)[C@H]2O[C@@H](n3ccc(=O)[nH]c3=O)[C@H](O)[C@@H]2O)cc1	-	0	-	0	-	-	-	-
COc1ccc(-n2nc(C(=O)NCC(=O)N3CCN(c4ccccn4)CC3)c3ccccc3c2=O)cc1	0	0	0	11	0	0	0	0
Nc1ccc(S(=O)(=O)Nc2cnc3c(Cl)cccc3n2)cc1	-	0	0	9.1	-	0	30.7	0

Bioassay records (PubChem BioAssay)
